Data reported in PubChem BioAssay (EPA / NIEHS).
Several values for one entry are separate records, joined by “and”; a condition that tells them apart may be missing. Equal entries are not always repeated. Records with an inconclusive call do not appear. Activity calls are given as the source filed them. Rule for the calls: active = hit-call score of the fitted dose curve at least 0.9, where 1 is the maximum; inconclusive = response in the unintended direction; inactive = score below 0.9.

Assay: CCTE_Mundy_HCI_hNP1_CellTiter: CCTE's Cell Titer-Glo 2 Assay in human neuroprogenitor cells for Viability, Mundy Lab (AID 2284241);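 for AC50: a hit is a drop in ATP luminescence versus DMSO meaning reduced viability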
Protocol: CCTE_Mundy_HCI_hNP1_CellTiter is a multiplexed, cell-based-readout assay that uses neural stem cells derived from a neuroepithelial cell lineage of WA09 embryonic cells with measurements taken at […] after chemical dosing in a microplate: 96-well plate.CCTE_Mundy_HCI_hNP1_CellTiter is one component of the CCTE_Mundy_HCI_hNP1_CellTiter assay. It measures cell viability related to ATP content using Luminescent Reporter.Data from the assay component CCTE_Mundy_HCI_hNP1_CellTiter was analyzed at the endpoint CCTE_Mundy_HCI_hNP1_CellTiter in the positive analysis fitting direction relative to DMSO as the negative control and baseline of activity. Using a type of viability reporter, loss -of-signal activity can be used to understand viability effects.
Human neural progenitor cells (hNP1) were obtained as cryopreserved cells from ArunA Biomedical, Athens Georgia. Cells are plated on pre-coated poly-L-ornithine/laminin clear bottom and opaque 96 well plates (day 0). Plates are placed in a 37 °C, 5% CO2 incubator for 40 to 44 hours at which time plates are removed from the incubator and 10 uL of a freshly made chemical solution is added to each well. Cell viability was based on number of cells per field or determined in sister plates using the CellTiter-Glo luminescent assay (Promega) which measures the amount of ATP present in each well. Twenty-four hours after chemical treatment, 50ul of CellTiter-Glo assay buffer was added to each well and the plate incubated for 30min at room temperature. Luminescence was then recorded in each well using a FLUOstar Optima plate reader (BMG LABTECH, Cary, NC).
In the case of CN(C)[C@@H]1C(=O)C(C(N)=O)=C(O)[C@@]2(O)C(=O)C3=C(O)c4c(O)cccc4[C@@](C)(O)[C@H]3[C@H](O)[C@@H]12, the outcome is reported as “inactive”. For CON=C(C(=O)OC)c1ccccc1CON=C(C)c1cccc(C(F)(F)F)c1, the AC50 was 50 µM (active). With CC(=NC#N)N(C)Cc1ccc(Cl)nc1 the outcome was “inactive”. With COP(=O)(NC(C)=O)SC (stereo not drawn) the outcome was “inactive”. With CCOP(=S)(OCC)OC(Cl)C(Cl)(Cl)Cl (stereo not drawn) the AC50 was 78.1 µM (active) and 88.7 µM (active). In the case of CCCSP(=O)(OCC)SCCC, the outcome is reported as “inactive”. With S=C1NCCN1 the outcome was “inactive”. With CCOP(=S)(OCC)Oc1ccc2c(C)c(Cl)c(=O)oc2c1 the AC50 was 38.6 µM (active). For COP(=O)(OC)C(O)C(Cl)(Cl)Cl (stereo not drawn), the outcome was “inactive”. For CCCCSP(=O)(SCCCC)SCCCC, the AC50 was 66.9 µM (active). In the case of CCOP(=O)(NC(C)C)Oc1ccc(SC)c(C)c1 (stereo not drawn), the AC50 is reported as 51 µM (active). In the case of CCOC(=O)CC(SP(=O)(OC)OC)C(=O)OCC (stereo not drawn), the outcome is reported as “inactive”. For C=C(C)[C@H]1Cc2c(ccc3c2O[C@@H]2COc4cc(OC)c(OC)cc4[C@@H]2C3=O)O1, the AC50 was 0.159 µM (active). With CC[C@H](C)[C@H]1O[C@]2(C=C[C@@H]1C)C[C@@H]1C[C@@H](C/C=C(\C)[C@@H](O[C@H]3C[C@H](OC)[C@@H](O[C@H]4C[C@H](OC)[C@@H](NC)[C@H](C)O4)[C@H](C)O3)[C@@H](C)/C=C/C=C3\CO[C@@H]4[C@H](O)C(C)=C[C@@H](C(=O)O1)[C@]34O)O2 the AC50 was 1.3 µM (active). In the case of CCOP(=O)(SC(C)CC)N1CCSC1=O (stereo not drawn), the outcome is reported as “inactive”. For CN1COCN(Cc2cnc(Cl)s2)C1=N[N+](=O)[O-], the outcome was “inactive”. In the case of CCCSP(=O)(OCC)Oc1ccc(Br)cc1Cl (stereo not drawn), the outcome is reported as “inactive”. In the case of CSC1=N[C@@](C)(c2ccccc2)C(=O)N1Nc1ccccc1, the outcome is reported as “inactive”. With CCOP(=S)(Oc1cnc(C(C)(C)C)nc1)OC(C)C (stereo not drawn) the outcome was “inactive”. With CC(C)N(C(=O)SCC(Cl)=C(Cl)Cl)C(C)C the outcome was “inactive”. For CCOP(=O)(OCC)Oc1cc(C)nc(C(C)C)n1, the outcome was “inactive”. With O=[N+]([O-])c1cc(C(F)(F)F)c(Cl)c([N+](=O)[O-])c1Nc1ncc(C(F)(F)F)cc1Cl the AC50 was 2.4 µM (active). For COP(=O)(OC)OC(Br)C(Cl)(Cl)Br (stereo not drawn), the AC50 was 17.8 µM (active) and 85 µM (active).
